Screening results as filed in PubChem.
FEN1 inh: blocks human flap endonuclease 1; P39748; Recombinant FEN1 flap cleavage, fluorescence, 15 min; Potency, µM (highest dose often 114 µM), usual class: inhibitors; actives 0.35% (n = 390,000); also: nearly all actives have a fitted effect of over 65% in size
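Quantitative HTS format: each compound was titrated, incubated with 10 nM nuclease for 15 min at room temperature, then challenged with flap substrate at 50 nM final. Signal change over 15 min gave concentration–effect curves.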
Pol kappa inh: inhibitors of human DNA polymerase kappa | Q9UBT6 | purified Pol kappa, fluorescent DNA synthesis assay, 10 min | Potency, µM (series often up to 107 µM), hits mostly inhibitors | actives 0.53% (n = 400,000) | AID 588579
Target sequence (Q9UBT6 whole entry, looked up): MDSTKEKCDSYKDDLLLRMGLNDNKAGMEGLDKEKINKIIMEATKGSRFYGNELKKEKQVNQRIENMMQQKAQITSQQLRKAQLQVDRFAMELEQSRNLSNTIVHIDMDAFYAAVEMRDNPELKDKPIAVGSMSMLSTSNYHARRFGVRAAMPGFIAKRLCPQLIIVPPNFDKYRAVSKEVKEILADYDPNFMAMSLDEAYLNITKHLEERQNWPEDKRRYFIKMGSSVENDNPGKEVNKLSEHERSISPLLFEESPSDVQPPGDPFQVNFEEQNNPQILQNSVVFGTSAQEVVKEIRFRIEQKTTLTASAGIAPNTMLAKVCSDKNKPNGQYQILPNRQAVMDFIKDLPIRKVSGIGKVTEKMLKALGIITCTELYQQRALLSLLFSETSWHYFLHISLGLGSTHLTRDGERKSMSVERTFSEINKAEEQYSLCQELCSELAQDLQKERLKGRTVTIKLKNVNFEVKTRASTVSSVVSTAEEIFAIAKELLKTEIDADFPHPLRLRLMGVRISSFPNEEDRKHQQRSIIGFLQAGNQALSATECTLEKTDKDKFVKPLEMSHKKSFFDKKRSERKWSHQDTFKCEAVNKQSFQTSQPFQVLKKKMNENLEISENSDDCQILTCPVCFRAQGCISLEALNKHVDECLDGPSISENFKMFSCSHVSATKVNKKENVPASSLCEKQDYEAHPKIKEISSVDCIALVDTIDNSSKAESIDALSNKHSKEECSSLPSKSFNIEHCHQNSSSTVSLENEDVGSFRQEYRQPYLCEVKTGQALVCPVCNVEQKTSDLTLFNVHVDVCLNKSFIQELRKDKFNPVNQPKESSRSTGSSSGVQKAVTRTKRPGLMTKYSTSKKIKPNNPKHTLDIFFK
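Pol kappa 10 nM + cpd, 15 min RT; start w/ substrate 50 nM final; fluorescence kinetic read, 0 and 10 min. Neg ctrl: buffer, no enzyme.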
POLI inh: DNA polymerase iota (human) inhibition | Q9UNA4 | Pol iota fluorescent replication assay, 10 min | Potency, µM (series often up to 115 µM), usual class: inhibitors | actives 1% (n = 390,000)
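Pol iota at 10 nM preincubated 15 min with compounds at room temperature; reaction started with fluorescent substrate, 50 nM final. Fluorescence read kinetically at 0 and 10 min; buffer-only wells as negative control.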
WRN inhibitor: inhibitors of human WRN helicase; AID 651768; Q14191; WRN helicase unwinding, fluorescent forked duplex, kinetic; Potency, µM (titrated, usually from 114 µM), hits mostly inhibitors; actives 0.46% (n = 360,000); also: nearly all actives have a fitted effect of over 55% in size
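Kinetic red-fluorescence monitoring (525/598 nm) tracks WRN helicase activity after 100 nM fluorophore-quencher forked duplex and 2 mM ATP are added to 20 nM enzyme pretreated 15 min at room temperature with compound.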
Pol eta inh: DNA polymerase eta (human) inhibition | Q9Y253 | recombinant Pol eta, fluorescent DNA replication assay | Potency, µM (highest dose often 114 µM), most hits filed as inhibitors | actives 1.2% (n = 390,000)
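Fluorescent replication assay: 50 nM final substrate added after a 15 min room-temperature compound preincubation with 10 nM enzyme. Signal taken at 0 min and again at 10 min.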
POLB inh: blocks human DNA polymerase beta activity. P06746. Pol beta primer extension/strand displacement, fluorescence kinetic. Potency, µM (series often up to 114 µM), hits mostly inhibitors. actives 1.3% (n = 340,000)
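Kinetic readout of DNA synthesis with strand displacement by Pol beta. Compound and 10 nM enzyme sit 15 min at room temperature; 50 nM substrate starts the reaction, read immediately and at 10 min.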
Numbers stand for hits; [ ] = remark or other dose. In the library only some 2.4% were active in any assay of this set; here they are far more common. Calls follow the shape of the dose curve; as a rule, active = well fitted curve in the direction sought with a large enough effect; inconclusive = small, poorly fitted or top-dose-only effect, or another doubt; inactive = no such curve, though single readings can be large; an effect the other way counts as inactive or inconclusive.

What do the screens show for `CCC(Sc1nc(-c2ccccc2)[nH]c1S(=O)(=O)c1ccc(C)cc1)C(=O)O` (stereo not given)?
FEN1 inh: inactive; Pol kappa inh: inactive; POLI inh: inactive; Pol eta inh: inactive; POLB inh: inconclusive

Results for Cc1nn(-c2ccccc2)c(NC(=O)NS(=O)(=O)c2ccc(Cl)cc2)c1C#N ?
Pol kappa inh: inactive

Results for CC(=O)c1ccccc1OCC(O)CN1CCN(CCN2C(=O)c3cccc4cccc(c34)C2=O)CC1 (stereo not given) ?
FEN1 inh: inconclusive; Pol kappa inh: inactive; POLI inh: inactive; WRN inhibitor: inactive; Pol eta inh: inactive; POLB inh: 40µM

What do the screens show for `FC(F)(F)c1cc(-c2ccco2)nc(NCc2ccco2)n1`?
FEN1 inh: inconclusive; Pol kappa inh: inconclusive; POLI inh: inconclusive; WRN inhibitor: inactive[11.6 µM]; Pol eta inh: 50µM; POLB inh: inconclusive

How did CC1=CC(=O)CC2C1(C)CCC(C)C2(C)CCC(C)CC(=O)O (stereo not given) do in these assays?
FEN1 inh: inactive; Pol kappa inh: inactive; POLI inh: 89.1µM; WRN inhibitor: inactive[11.6 µM]; Pol eta inh: 79.4µM; POLB inh: 44.7µM

Results for COc1cc(/C=N\NC(=O)c2ccc(-c3ccccc3)cc2)cc(Br)c1O ?
FEN1 inh: inconclusive; Pol kappa inh: inactive; POLI inh: inconclusive; WRN inhibitor: inactive; Pol eta inh: inconclusive; POLB inh: 40µM

Results for Cc1noc(C)c1-c1cc(NC2CCNCC2)ncn1 ?
Pol kappa inh: inactive

How did Cc1ccc(-c2nc3ccccc3[nH]2)cc1NC(=O)COc1ccc(Cl)cc1Cl do in these assays?
FEN1 inh: inactive; Pol kappa inh: inactive; POLI inh: inactive; Pol eta inh: inactive; POLB inh: inactive

What do the screens show for `CC(C)OC(=O)C(C(=O)OC(C)C)=C1SC=CS1`?
Pol kappa inh: inactive

What do the screens show for `Cc1cc(C(=O)O)ccc1-c1ccc(/C=C2\NC(=O)N(Cc3ccccc3Cl)C2=O)o1`?
FEN1 inh: inconclusive; Pol kappa inh: 22µM; POLI inh: 5.6µM; WRN inhibitor: 50µM; Pol eta inh: 4.5µM; POLB inh: 14µM

How did CCC(CC)c1nn2c(=O)cc(COc3ccc(NC(=O)c4ccccc4C)cc3)nc2s1 do in these assays?
FEN1 inh: inactive; Pol kappa inh: inactive; POLI inh: inactive; Pol eta inh: inactive; POLB inh: inactive

What do the screens show for `O=c1cc(-c2ccc(O)cc2)oc2cc(O)c([C@@H]3O[C@H](CO)[C@@H](O)[C@H](O)[C@H]3O)c(O)c12`?
FEN1 inh: inactive; Pol kappa inh: inactive; POLI inh: inactive; WRN inhibitor: inactive; Pol eta inh: inactive

What do the screens show for `O=C1C=CC(=O)C(C2=C3C(=O)N(CCc4ccccc4)CC(=O)N3CCC2)=C1`?
FEN1 inh: inactive; Pol kappa inh: inactive; POLI inh: inconclusive; WRN inhibitor: 39.8µM; Pol eta inh: inactive; POLB inh: inactive

Results for O=C(COC(=O)c1ccc(S(=O)(=O)NCc2ccco2)cc1)NCC1CCCCC1 ?
FEN1 inh: inactive; Pol kappa inh: inactive; POLI inh: inconclusive; WRN inhibitor: inconclusive; Pol eta inh: inconclusive; POLB inh: 35µM

How did O=C(C1=C(O)C(=O)N(c2nc3ccc(Cl)cc3s2)C1c1ccco1)c1ccco1 (stereo not given) do in these assays?
FEN1 inh: inactive; Pol kappa inh: 39.8µM; POLI inh: 7.94µM; WRN inhibitor: 50.1µM; Pol eta inh: 20µM

Results for COc1ccc(/C=C\c2nc(O)c([N+](=O)[O-])c(=O)[nH]2)cc1O ?
FEN1 inh: inactive; Pol kappa inh: inactive; POLI inh: inactive; WRN inhibitor: inconclusive; Pol eta inh: inactive; POLB inh: inactive

Results for Cc1ccc(S(=O)(=O)NCCc2csc3nc(-c4ccccc4C)nn23)cc1 ?
FEN1 inh: inactive; Pol kappa inh: inactive; POLI inh: inactive; Pol eta inh: inactive; POLB inh: inactive

How did Cc1oc2cc3oc(=O)c(CCC(=O)NCCC(=O)O)c(C)c3cc2c1C do in these assays?
FEN1 inh: inactive; Pol kappa inh: inactive; POLI inh: inactive; WRN inhibitor: inactive; Pol eta inh: 56µM; POLB inh: inactive

How did Cc1ccc(-n2c(C)cc(C(=O)OCC(=O)N3CCOCC3)c2C)cc1 do in these assays?
FEN1 inh: inactive; Pol kappa inh: inactive; POLI inh: inactive; WRN inhibitor: inactive; Pol eta inh: inactive

Results for O=S(=O)(c1ccc2c(c1)OCO2)N1CCN(c2nc(-c3cccs3)nc3ccccc23)CC1 ?
FEN1 inh: inactive; Pol kappa inh: inactive; POLI inh: inactive

How did CCc1ccc(C2c3c(-c4cc(C)ccc4O)n[nH]c3C(=O)N2Cc2cccnc2)cc1 (stereo not given) do in these assays?
FEN1 inh: inactive; Pol kappa inh: inactive; POLI inh: inactive; Pol eta inh: inactive; POLB inh: inactive

Results for Cc1ccc(Cl)cc1N1CCN(C(=O)CSc2cc(=O)n(C)c3ccccc23)CC1 ?
FEN1 inh: inactive; Pol kappa inh: inactive; POLI inh: inactive; Pol eta inh: inactive; POLB inh: inactive

How did Cc1cccc(-n2cnc3c(c2=O)c2nc4ccccc4nc2n3Cc2ccco2)c1 do in these assays?
FEN1 inh: inactive; Pol kappa inh: inactive; POLI inh: inconclusive; WRN inhibitor: inactive; Pol eta inh: inconclusive; POLB inh: 40µM

How did CCOc1ccc(CNC(=O)c2cc3c(=O)n(Cc4cccs4)ccc3nc2C)cc1 do in these assays?
FEN1 inh: inactive; Pol kappa inh: inactive; POLI inh: inconclusive; Pol eta inh: inactive; POLB inh: 13µM

What do the screens show for `CC(/C=N/NC(=O)c1cc(C(C)(C)C)[nH]n1)=C\c1ccccc1`?
FEN1 inh: inactive; Pol kappa inh: inactive; POLI inh: inactive; WRN inhibitor: inactive; Pol eta inh: inactive; POLB inh: inactive

What do the screens show for `CCc1cccc2cc(C(O)CNC(C)(C)C)oc12` (stereo not given)?
Pol kappa inh: inactive

Results for O=C(COC(=O)c1ccc(S(=O)(=O)NCc2ccco2)cc1)Nc1ccccc1 ?
FEN1 inh: inactive; Pol kappa inh: inactive; POLI inh: inactive; WRN inhibitor: inactive; Pol eta inh: inactive

Results for CC(=O)N(C[C@@H](C)C(=O)O)c1c(I)cc(I)c(N)c1I ?
Pol kappa inh: inactive[19.4 µM]

What do the screens show for `O=C(N/N=C/c1cccc([N+](=O)[O-])c1)c1cc(-c2ccc3c(c2)OCO3)n[nH]1`?
FEN1 inh: inactive; Pol kappa inh: inconclusive; POLI inh: inconclusive; WRN inhibitor: inactive[11.6 µM]; Pol eta inh: 18µM; POLB inh: inactive

What do the screens show for `O=C(CCS(=O)(=O)c1ccc(Br)cc1)NC1CCCC1`?
FEN1 inh: inactive; Pol kappa inh: inconclusive; POLI inh: inactive; WRN inhibitor: inactive; Pol eta inh: inconclusive; POLB inh: 22.4µM

Results for CCOC(=O)C1C(=O)C=C(/C=C/c2ccc(N(C)C)cc2)CC1c1ccccc1 (stereo not given) ?
FEN1 inh: inactive; Pol kappa inh: inactive; POLI inh: inconclusive; WRN inhibitor: 50µM; Pol eta inh: inactive; POLB inh: inactive
